The source of these data is PubChem BioAssay (NCATS).

Inconclusive results are not listed. A call without a number means that no potency is given here. Calls of active or inactive are those of the source. Calls follow the shape of the dose curve; as a rule, active = well fitted inhibition curve with a large enough effect; inconclusive = small, poorly fitted or top-dose-only effect; inactive = flat fitted curve, though single readings scatter.
Potency is read from the fitted curve at half-maximal effect.

The nature of this experiment: qHTS to identify inhibitors of the type 1 interferon - major histocompatibility complex class I in skeletal muscle: primary screen against the NCATS Pharmaceutical Collection (AID 1347407). The settings on record: human skeletal muscle cells, IFN-b-induced MHC-I HiBiT luminescence, 24 h; series mostly up to 45.9 µM. From the text:
Assay Submitter (PI): Travis B. Kinder Ph.D. & James Inglese Ph.D.
Assay Development and Screening Technology Laboratory (ADST)
National Center for Advancing Translational Sciences (NCATS), Rockville, MD
National Institute of Health (NIH), Bethesda, Maryland
Idiopathic inflammatory myopathies, collectively referred to as myositis, are a group of rare autoimmune diseases characterized by skeletal muscle inflammation, weakness, and usually accompanied by systemic pathologies of the skin, lungs, or vasculature. Current immunosuppressive therapies and glucocorticoids are often not curative and are accompanied by harsh side effects, especially in children with juvenile myositis. We initiated a drug repurposing and development program to identify more targeted, less toxic therapeutics to treat myositis. Although its cause is not known, muscle from a subset of patients have an abundance of the inflammatory type 1 interferon (IFN) and a down-stream product major histocompatibility complex class I (MHC class I), which are both thought to contribute to damage and weakness. We conducted quantitative high throughput screening on 6,576 compounds (4,679 unique) through a series of cell-based assays to identify those that inhibit the IFN-stimulated expression of MHC class I in muscle precursor cells (myoblasts). The compound identification and evaluation strategy utilized a primary screen with reporter-tagged MHC class I in genome-engineered myoblasts, ATP content counter screen for viability, HLA-ABC immunofluorescence secondary screen, and HLA-B RT-qPCR tertiary screen.
The primary screen utilized CRISPR/Cas9 genome-engineering of immortalized human myoblasts, C25cl48, where a pro-luminescent reporter HiBit was fused to the C-terminus of endogenous MHC class I allele HLA-B*08:01 (HLA-B HiBit myoblasts). HiBit is an 11 amino acid fragment of NanoLuc luminescent reporter (Promega Corporation), and when complexed to the larger LgBit fragment, the reconstituted enzyme produces light in the presence of furimazine substrate (Schwinn et al., 2018). Briefly, HLA-B HiBit myoblasts were plated into 1536-well plates, treated with 4.0 ng/ml human IFN-beta and 2,816 compounds from the NCATS Pharmaceutical Collection (NPC) that contains all drugs approved in the US, EU, and Japan (Huang et al., 2011) in an 8-point, 1:5 titration with a high final concentration of 46 uM. After 24 hrs of treatment, cells were assayed by Nano-Glo HiBiT Lytic Detection System (Promega) and luminescence measured by a ViewLux 1430 Ultra HTS (Perkin Elmer).
Huang R, Southall N, Wang Y, Yasgar A, Shinn P, Jadhav A, Nguyen D-T, Austin CP. 2011. The NCGC pharmaceutical collection: a comprehensive resource of clinically approved drugs enabling repurposing and chemical genomics. Sci Transl Med 3:80ps16. doi:10.1126/scitranslmed.3001862
Schwinn MK, Machleidt T, Zimmerman K, Eggers CT, Dixon AS, Hurst R, Hall MP, Encell LP, Binkowski BF, Wood K V. 2018. CRISPR-Mediated Tagging of Endogenous Proteins with a Luminescent Peptide. ACS Chem Biol 13:467-474. doi:10.1021/acschembio.7b00549
PROTOCOL TABLE (as described by Inglese et al., 2007)
SEQUENCE No. (e.g., 1, 2, 3, etc.); […] (e.g., Cells, Incubation, Reagent, etc.); VALUE; DESCRIPTION
1a; Cells; 5 uL; Use a Multidrop Combi (Thermo Scientific) to seed 350 cells/well into nine Greiner 1536 well white/solid bottom, high base, TC plates in 5 ul/well of iHSKM growth medium (GM) without dexamethasone into columns 1+2. Add metal lids with gas-exchange holes
1b; Cells; 5 uL; Use a Multidrop Combi (Thermo Scientific) to seed 350 cells/well into nine Greiner 1536 well white/solid bottom, high base, TC plates in 5 ul/well of iHSKM GM without dexamethasone + 4 ng/ml IFN-b into columns 3 - 48. Add metal lids with gas-exchange holes
2; Incubate; 1 hr; Incubate at 37 C, 5% CO2, 95% RH
[…]
Background: In qHTS, concentration-response curves come from the screen itself.
Regarding `CC(C(=O)O)c1cccc(C(=O)c2ccccc2)c1` (stereo not given), the Potency result is “inactive”.

For the compound `CCOC(=O)C(C)(C)Oc1ccc(Cl)cc1`, the Potency entry is “inactive”.

On to `CN(C)CCCN1c2ccccc2CCc2ccc(Cl)cc21`, for which the Potency result was “inactive”.

Regarding `COc1cc2nc(N(C)CCCNC(=O)C3CCCO3)nc(N)c2cc1OC` (stereo not given), the Potency entry is “inactive”.

Consider `CCCCc1oc2ccccc2c1C(=O)c1cc(I)c(OCCN(CC)CC)c(I)c1`, for which the Potency entry is “inactive”.

With `CC(C)NCC(O)c1ccc(O)c(O)c1` (stereo not given), the Potency entry is “inactive”.

For the compound `Cn1cnc2c1c(=O)[nH]c(=O)n2C`, the Potency entry was “inactive”.

For the compound `Cc1cc(C(C)(C)C)cc(C)c1CC1=NCCN1`, the Potency result is “inactive”.

As to `NCCS(=O)(=O)O`, the Potency result is “inactive”.

Regarding `NCCCCCC(=O)O`, the Potency entry was “inactive”.

`Cn1ccc2cc3c(cc21)CCN3C(=O)Nc1cccnc1`: the Potency result was “inactive”.

For the compound `CCOC(=O)c1ncn2c1CN(C)C(=O)c1cc(F)ccc1-2`, the Potency entry was “inactive”.

For the compound `O=C(c1ccc(OCCN2CCCCC2)cc1)c1c(-c2ccc(O)cc2)sc2cc(O)ccc12`, the Potency result was “inactive”.

Consider `CN1CCN(CCCN2c3ccccc3Sc3ccc(Cl)cc32)CC1`, for which the Potency entry was “inactive”.

Regarding `NC12CC3CC(CC(C3)C1)C2`, the Potency entry was “inactive”.

As for `O=C1Cc2cc(CCN3CCN(c4nsc5ccccc45)CC3)c(Cl)cc2N1`, the Potency entry is “inactive”.

Regarding `OCCN(CCO)c1nc(N2CCCCC2)c2nc(N(CCO)CCO)nc(N3CCCCC3)c2n1`, the Potency entry is “inactive”.

Take `CCCNCC(O)COc1ccccc1C(=O)CCc1ccccc1` (stereo not given): the Potency result is “inactive”.

As for `COc1ccc2[nH]cc(CCNC(C)=O)c2c1`, the Potency entry is “inactive”.

In the case of `Nc1c2c(nc3ccccc13)CCCC2`, the Potency result is “inactive”.

Take `O=c1[nH]cc(F)c(=O)[nH]1`: the Potency entry was “inactive”.

Regarding `CC1(CN2CCC(n3c(=O)[nH]c4ccccc43)CC2)OCc2ccccc2-n2cccc21` (stereo not given), the Potency entry is “inactive”.

`O=C(c1ccc(F)cc1)C1CCN(CCn2c(=O)[nH]c3ccccc3c2=O)CC1`: the Potency result is “inactive”.

Turning to `CN(C)C(=N)N=C(N)N`, the Potency result was “inactive”.

Consider `O=C1N(c2ccccc2)c2ccccc2C1(Cc1ccncc1)Cc1ccncc1`, for which the Potency entry is “inactive”.

In the case of `CNCCCC12CCC(c3ccccc31)c1ccccc12`, the Potency entry was “inactive”.

For `CC(C)NCC(O)COc1ccc(CCOCC2CC2)cc1` (stereo not given), the Potency result is “inactive”.

In the case of `Cc1cc(C(C)(C)C)c(O)c(C)c1CC1=NCCN1`, the Potency result was “inactive”.

On to `CN1CCN2c3ccccc3Cc3ccccc3C2C1` (stereo not given), for which the Potency result is “inactive”.

Turning to `COc1ccccc1OCC(O)CN1CCN(CC(=O)Nc2c(C)cccc2C)CC1` (stereo not given), the Potency entry was “inactive”.

Regarding `CCOC(=O)Nc1ccc(NCc2ccc(F)cc2)nc1N`, the Potency entry is “inactive”.

Take `NC(=O)NO`: the Potency entry is “inactive”.

`O=C1c2c(O)ccc(O)c2C(=O)c2c(NCCNCCO)ccc(NCCNCCO)c21`: the Potency was 11.8 µM (active).

With `COC(=O)Nc1nc2ccc(C(=O)c3cccs3)cc2[nH]1`, the Potency result is “inactive”.

Regarding `Fc1ccc([C@@H]2CCNC[C@H]2COc2ccc3c(c2)OCO3)cc1`, the Potency entry was “inactive”.

In the case of `NS(=O)(=O)c1cc2c(cc1Cl)NCNS2(=O)=O`, the Potency entry was “inactive”.

Take `Cc1ccc(-c2cc(C(F)(F)F)nn2-c2ccc(S(N)(=O)=O)cc2)cc1`: the Potency entry was “inactive”.

Regarding `CC(COc1ccccc1)N(CCCl)Cc1ccccc1` (stereo not given), the Potency entry was “inactive”.

For the compound `C[C@](N)(Cc1ccc(O)c(O)c1)C(=O)O`, the Potency entry was “inactive”.

`COc1ccccc1N1CCN(CC(O)COc2cccc3ccccc23)CC1` (stereo not given): the Potency entry is “inactive”.
